What all share (set-up): scale not given: direction of the effect not stated beside the values
Assay [1] deals with Protein translocase subunit SecA (Escherichia coli (strain K12)) (UniProt P10408). In words: Assay to Identify E. coli SecA ATPase Inhibitors. Type of assay: functional. To be noted: 30 µM.
For assay [2], the target named is T1, Ubiquitin-activating enzyme e1, putative (Leishmania donovani (strain BPK282A1)) (UniProt E9BSI1).
T1 sequence (whole entry): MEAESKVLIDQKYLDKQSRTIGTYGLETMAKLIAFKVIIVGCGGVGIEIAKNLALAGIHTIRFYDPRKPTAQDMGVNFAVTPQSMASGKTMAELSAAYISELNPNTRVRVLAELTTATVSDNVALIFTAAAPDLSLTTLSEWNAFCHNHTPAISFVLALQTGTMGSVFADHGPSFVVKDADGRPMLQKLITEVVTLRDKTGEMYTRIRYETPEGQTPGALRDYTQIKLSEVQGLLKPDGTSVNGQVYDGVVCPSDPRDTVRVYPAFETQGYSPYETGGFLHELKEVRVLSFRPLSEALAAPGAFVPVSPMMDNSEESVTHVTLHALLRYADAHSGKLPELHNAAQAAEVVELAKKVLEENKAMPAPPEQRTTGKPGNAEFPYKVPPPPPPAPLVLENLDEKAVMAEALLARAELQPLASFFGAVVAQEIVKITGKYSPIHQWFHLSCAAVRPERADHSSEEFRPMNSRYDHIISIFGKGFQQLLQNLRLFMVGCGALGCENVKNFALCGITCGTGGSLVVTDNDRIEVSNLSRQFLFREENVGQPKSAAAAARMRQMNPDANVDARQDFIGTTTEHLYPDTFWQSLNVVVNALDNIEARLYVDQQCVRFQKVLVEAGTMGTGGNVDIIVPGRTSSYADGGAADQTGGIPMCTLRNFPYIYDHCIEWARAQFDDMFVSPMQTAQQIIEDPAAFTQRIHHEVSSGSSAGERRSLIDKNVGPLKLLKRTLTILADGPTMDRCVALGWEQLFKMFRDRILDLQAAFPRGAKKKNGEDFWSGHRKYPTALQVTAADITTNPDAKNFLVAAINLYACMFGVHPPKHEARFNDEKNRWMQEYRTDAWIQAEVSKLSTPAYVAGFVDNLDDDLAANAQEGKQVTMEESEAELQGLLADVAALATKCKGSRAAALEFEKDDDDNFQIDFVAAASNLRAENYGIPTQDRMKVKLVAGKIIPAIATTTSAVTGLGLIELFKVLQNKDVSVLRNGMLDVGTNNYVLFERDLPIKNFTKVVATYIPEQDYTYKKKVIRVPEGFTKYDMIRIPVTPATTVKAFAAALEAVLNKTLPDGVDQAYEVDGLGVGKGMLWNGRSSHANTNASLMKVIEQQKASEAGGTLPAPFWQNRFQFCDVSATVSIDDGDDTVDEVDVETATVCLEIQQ
In words: Leishmania donovani Ubiquitin Activating Enzyme (LdE1). The conditions noted are these: 30 µM. Type of assay: functional.

Assay [3] deals with AMP-activated protein kinase, AMPK (Homo sapiens) (UniProt P54646+O43741+P54619+Q9UGJ0+Q9Y478+Q13131+Q9UGI9). In words: AMP-dependent Kinase enzyme assay. An in vitro enzyme assay that detects ADP turnover that is directly proportional to AMPK activity. This uses naive AMPK that is activated during the assay with MK-8722. Type of assay: functional. To be noted: 30 µM.
Assay [4] has as its target Sialic acid-binding Ig-like lectin 9 (Homo sapiens) (UniProt Q9Y336). In words: Hs-Siglec9 ALPHAscreen SOP 20170721. To be noted: 10 µM. On the technique in general: Alpha assays give light when donor and acceptor beads are brought close together.
In another assay the test system is Trypanosoma cruzi. In words: Trypanosoma cruzi phosphomannomutase and mannose-1-phosphate guanylyltransferase assay. To be noted: 10 µM. Type of assay: functional.
The target in assay [5] is T2, Arginase-2, mitochondrial (Homo sapiens) (UniProt P78540).
T2 sequence (whole entry): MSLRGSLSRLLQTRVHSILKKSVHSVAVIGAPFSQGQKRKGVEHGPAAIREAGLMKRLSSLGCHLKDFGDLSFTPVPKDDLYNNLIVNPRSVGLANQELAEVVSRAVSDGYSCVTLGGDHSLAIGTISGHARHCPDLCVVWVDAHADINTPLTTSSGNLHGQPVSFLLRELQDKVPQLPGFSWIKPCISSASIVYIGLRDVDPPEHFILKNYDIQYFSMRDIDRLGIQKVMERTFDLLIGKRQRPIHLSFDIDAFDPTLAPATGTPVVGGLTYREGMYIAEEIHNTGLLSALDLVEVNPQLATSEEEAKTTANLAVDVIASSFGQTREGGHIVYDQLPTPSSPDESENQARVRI
The assay is described as follows: in vitro enzyme assay to detect the production of urea directly proportional to the activity of Arginase II. Further: in the data most compounds retested in dose-response had high values. The class given is functional. The conditions noted are these: 33.3 µM.

In assay [6] the target is T3, Proteasome subunit beta (Trypanosoma cruzi) (UniProt O96673).
T3 sequence (whole entry): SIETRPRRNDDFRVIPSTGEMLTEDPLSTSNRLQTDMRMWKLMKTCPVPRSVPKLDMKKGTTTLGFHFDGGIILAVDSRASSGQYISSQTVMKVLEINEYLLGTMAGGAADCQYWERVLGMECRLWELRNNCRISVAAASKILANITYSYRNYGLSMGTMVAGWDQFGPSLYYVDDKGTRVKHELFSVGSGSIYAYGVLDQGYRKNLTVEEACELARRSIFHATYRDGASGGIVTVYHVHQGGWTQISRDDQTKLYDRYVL
The assay is described as follows: Trypanosoma cruzi proteasome chymotrypsin-like activity (TcProtChymo) assay. Further: in the data most compounds retested in dose-response had high values. The class given is functional. To be noted: 9.37 µM.

The species named for another assay is Homo sapiens. In words: To identify inhibition of the IFN signalling (Jak-Stat) pathway via expression of an eGFP reporter gene under the control of an IFN-stimulated response element (ISRE) containing MxA promoter. The class given is functional. The conditions noted are these: 30 µM. For orientation: A reporter such as luciferase makes a cellular process visible.

The target of assay [7] is T4, Tyrosyl-tRNA synthetase, putative (Trypanosoma cruzi (strain CL Brener)) (UniProt Q4DSP6).
T4 sequence (whole entry): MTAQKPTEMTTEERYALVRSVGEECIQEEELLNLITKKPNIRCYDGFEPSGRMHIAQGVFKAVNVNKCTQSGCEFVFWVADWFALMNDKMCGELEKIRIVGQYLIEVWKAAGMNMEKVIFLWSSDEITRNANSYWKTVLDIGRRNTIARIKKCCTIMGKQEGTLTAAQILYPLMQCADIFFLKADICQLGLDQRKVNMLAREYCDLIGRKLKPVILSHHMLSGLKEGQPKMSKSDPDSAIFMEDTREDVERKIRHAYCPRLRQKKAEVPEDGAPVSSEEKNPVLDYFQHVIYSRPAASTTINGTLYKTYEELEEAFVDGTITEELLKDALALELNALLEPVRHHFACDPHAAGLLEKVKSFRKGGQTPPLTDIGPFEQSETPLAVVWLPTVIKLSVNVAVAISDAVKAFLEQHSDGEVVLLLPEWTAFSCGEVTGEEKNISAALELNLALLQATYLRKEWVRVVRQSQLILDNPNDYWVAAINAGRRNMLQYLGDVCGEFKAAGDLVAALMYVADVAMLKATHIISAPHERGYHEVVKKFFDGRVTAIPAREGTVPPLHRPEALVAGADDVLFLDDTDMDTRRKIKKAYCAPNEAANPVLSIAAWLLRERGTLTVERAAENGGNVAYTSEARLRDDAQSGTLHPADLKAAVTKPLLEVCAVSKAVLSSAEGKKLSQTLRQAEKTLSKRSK
In words: Trypanosoma cruzi tyrosyl tRNA synthetase (TcYRS) _High Tyrosine SOP. Further: in the data most compounds retested in dose-response had high values. Type of assay: functional. To be noted: 30 µM.

Assay [8] concerns the target T4, Tyrosyl-tRNA synthetase, putative (Trypanosoma cruzi (strain CL Brener)). In words: Trypanosoma cruzi tyrosyl tRNA synthetase (TcYRS) SOP. The class given is functional. To be noted: 30 µM.
Assay [9] concerns the target Chromo domain-containing protein 1 (Saccharomyces cerevisiae (strain ATCC 204508 / S288c) (Baker's yeast)) (UniProt P32657). The assay is described as follows: ScCHD-1 Enzyme Inhibition Assay. Further: in the data most compounds retested in dose-response had high values. To be noted: 30 µM. The class given is functional.

For some of these results: Measured potencies and affinities stand elsewhere.

Chain of Sialic acid-binding Ig-like lectin 9 (Homo sapiens) (Q9Y336 whole entry): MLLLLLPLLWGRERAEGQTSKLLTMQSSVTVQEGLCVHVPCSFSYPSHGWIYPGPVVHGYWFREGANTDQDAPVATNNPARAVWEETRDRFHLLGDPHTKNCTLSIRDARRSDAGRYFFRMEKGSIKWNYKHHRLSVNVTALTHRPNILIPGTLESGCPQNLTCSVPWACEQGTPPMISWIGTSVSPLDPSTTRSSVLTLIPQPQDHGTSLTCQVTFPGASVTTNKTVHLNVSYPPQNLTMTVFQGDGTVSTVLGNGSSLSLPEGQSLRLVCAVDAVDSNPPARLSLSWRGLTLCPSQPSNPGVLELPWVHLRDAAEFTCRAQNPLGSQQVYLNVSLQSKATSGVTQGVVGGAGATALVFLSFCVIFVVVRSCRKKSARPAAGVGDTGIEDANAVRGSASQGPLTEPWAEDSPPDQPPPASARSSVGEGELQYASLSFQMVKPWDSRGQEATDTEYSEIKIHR
Chain of Chromo domain-containing protein 1 (Saccharomyces cerevisiae (strain ATCC 204508 / S288c) (Baker's yeast)) (P32657 whole entry, the tested form may be a part): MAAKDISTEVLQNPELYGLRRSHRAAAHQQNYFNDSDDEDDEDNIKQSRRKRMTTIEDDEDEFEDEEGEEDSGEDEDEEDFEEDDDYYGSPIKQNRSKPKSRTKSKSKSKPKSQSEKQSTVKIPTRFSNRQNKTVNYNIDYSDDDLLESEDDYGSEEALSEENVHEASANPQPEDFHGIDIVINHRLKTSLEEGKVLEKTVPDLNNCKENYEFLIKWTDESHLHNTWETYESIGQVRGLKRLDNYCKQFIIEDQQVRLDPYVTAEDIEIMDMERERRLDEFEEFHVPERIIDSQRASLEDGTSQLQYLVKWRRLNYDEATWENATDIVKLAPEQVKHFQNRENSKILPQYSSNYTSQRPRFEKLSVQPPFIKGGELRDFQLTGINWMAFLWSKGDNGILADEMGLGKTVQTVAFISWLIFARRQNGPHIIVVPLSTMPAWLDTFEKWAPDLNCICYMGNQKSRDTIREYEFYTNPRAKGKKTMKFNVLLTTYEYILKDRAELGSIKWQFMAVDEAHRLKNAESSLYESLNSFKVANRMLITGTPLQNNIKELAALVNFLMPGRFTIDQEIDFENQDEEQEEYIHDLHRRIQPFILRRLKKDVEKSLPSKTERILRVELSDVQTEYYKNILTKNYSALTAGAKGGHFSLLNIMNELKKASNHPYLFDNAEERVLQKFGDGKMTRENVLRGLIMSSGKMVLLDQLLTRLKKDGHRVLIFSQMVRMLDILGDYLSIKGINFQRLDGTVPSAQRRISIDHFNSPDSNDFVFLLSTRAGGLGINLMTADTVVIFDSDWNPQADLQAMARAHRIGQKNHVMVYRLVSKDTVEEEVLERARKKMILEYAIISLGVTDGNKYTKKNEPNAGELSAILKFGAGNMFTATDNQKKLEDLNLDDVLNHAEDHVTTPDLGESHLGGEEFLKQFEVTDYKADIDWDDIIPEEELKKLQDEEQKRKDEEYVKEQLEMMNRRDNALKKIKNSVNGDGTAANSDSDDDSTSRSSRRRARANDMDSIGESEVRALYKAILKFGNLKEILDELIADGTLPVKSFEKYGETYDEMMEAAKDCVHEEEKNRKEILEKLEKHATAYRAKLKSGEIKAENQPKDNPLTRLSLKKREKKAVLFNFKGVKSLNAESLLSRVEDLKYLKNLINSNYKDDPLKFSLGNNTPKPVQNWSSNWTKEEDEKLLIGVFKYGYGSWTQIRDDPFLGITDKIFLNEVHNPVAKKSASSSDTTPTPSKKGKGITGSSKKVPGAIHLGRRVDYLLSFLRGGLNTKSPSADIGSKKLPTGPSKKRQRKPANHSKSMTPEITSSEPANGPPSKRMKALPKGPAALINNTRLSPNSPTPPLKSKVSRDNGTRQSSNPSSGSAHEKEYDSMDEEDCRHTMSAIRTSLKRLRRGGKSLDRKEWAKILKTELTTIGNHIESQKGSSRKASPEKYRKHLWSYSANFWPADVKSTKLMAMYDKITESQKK
Chain of Protein translocase subunit SecA (Escherichia coli (strain K12)) (P10408 whole entry): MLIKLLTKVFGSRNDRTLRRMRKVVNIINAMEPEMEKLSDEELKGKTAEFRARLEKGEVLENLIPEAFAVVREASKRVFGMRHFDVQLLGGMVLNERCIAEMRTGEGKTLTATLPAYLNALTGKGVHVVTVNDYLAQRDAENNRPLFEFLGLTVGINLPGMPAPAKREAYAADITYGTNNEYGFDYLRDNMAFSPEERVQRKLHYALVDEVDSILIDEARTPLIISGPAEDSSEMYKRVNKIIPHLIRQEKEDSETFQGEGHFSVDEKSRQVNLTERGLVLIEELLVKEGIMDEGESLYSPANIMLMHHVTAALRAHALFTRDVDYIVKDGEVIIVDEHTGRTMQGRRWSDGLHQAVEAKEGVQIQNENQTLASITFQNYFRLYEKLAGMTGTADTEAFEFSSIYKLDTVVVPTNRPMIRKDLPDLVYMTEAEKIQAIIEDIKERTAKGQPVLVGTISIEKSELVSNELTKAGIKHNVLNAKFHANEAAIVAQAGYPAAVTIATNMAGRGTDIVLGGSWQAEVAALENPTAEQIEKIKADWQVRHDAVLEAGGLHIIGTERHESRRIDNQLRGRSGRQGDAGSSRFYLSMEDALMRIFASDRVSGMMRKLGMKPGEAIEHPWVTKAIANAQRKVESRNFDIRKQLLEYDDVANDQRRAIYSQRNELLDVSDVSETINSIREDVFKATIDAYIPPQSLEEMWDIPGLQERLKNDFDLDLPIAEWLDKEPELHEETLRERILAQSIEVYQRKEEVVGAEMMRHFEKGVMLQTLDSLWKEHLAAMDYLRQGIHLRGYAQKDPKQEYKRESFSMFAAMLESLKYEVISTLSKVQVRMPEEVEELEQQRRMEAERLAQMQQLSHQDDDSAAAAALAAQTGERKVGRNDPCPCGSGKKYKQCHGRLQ

As for `CC(C)CN1C(=O)C2(CCN(Cc3nccs3)C2)c2ccccc21` (stereo unspecified), the Percent Effect in assay [1] was -1.96%; in [2], 5.41%; in assay [3], -2.39%; in assay [4] it was 1.8%; in the assay on Trypanosoma cruzi, -5.08%; in assay [5], 5%. Besides, the Percent Effect in [6] is 16.1%; in the assay filed under Homo sapiens, 37.2%; in assay [7], 3.96%; in assay [8], 3.66%; in assay [9], -5.7%.

For `Cc1nn(C)c(C)c1C(C)NC(=O)Nc1cccnc1N1CCCC1` (stereo unspecified), the Percent Effect was -1.26% in [1]; 2.7% in assay [2]; -19.3% in assay [3]; 6.12% in assay [4]; -3.3% in the assay on Trypanosoma cruzi; 0% in [5]. Besides, the Percent Effect is 0.18% in assay [6]; 15% in the assay listed under Homo sapiens; -0.493% in assay [7]; 3.7% in [8]; -0.951% in [9].

As to `Cc1cnn(CC2CN(CC(=O)Nc3nnc(C)s3)CCO2)c1` (stereo unspecified), the Percent Effect in assay [1] was -5.89%; in assay [2], 13.2%; in assay [3] it was 0.773%; in assay [4] it was 3.55%; with Trypanosoma cruzi it was 7.71%; in assay [5] it was -0.766%. Moreover, the Percent Effect is 6.01% in assay [6]; -6.29% in the assay listed under Homo sapiens; 3.43% in assay [7]; 12.2% in assay [8]; -12.5% in assay [9].

Consider `COCCCN(C)Cc1nc2c(cnn2C)c(=O)[nH]1`, for which the Percent Effect in assay [1] is -5.54%; in assay [2], 21.1%; in [3] it was -0.426%; in [4], -2.13%; in the assay on Trypanosoma cruzi, 7.75%; in [5], 3.96%. The Percent Effect in assay [6] is 18.4%; in the assay filed under Homo sapiens, -3.84%; in [7], 2.46%; in assay [8], 25.9%; in assay [9], -9.74%.

As for `CCn1nc(C)c2ncnc(NCCCN3CCOCC3)c21`, the Percent Effect in [1] was -5.99%; in assay [2], 9.33%; in assay [3], -3.7%; in assay [4], 9.5%; in the assay with Trypanosoma cruzi, 0.786%; in assay [5], -2.64%. The Percent Effect in [6] is 12.2%; in the assay listed under Homo sapiens, -4.74%; in assay [7], 5.29%; in [8], 12.8%; in [9], -10.7%.

With `CCOc1ccccc1OC1CCN(C(=O)c2nc(=O)[nH][nH]2)CC1`, the Percent Effect in assay [1] is -5.6%; in assay [2], 18.4%; in assay [3], -5.81%; in [4] it was 1.22%; with Trypanosoma cruzi, 10.5%; in assay [5] it was -3.06%. Further, the Percent Effect in [6] was 13.9%; in the assay listed under Homo sapiens it was 18.1%; in assay [7], 6.37%; in [8], 19.5%; in assay [9], -9.11%.

Consider `Cc1cc(CN2CCCC2c2c(C)nn(C)c2Cl)no1` (stereo unspecified), for which the Percent Effect in [1] is -2.25%; in [2] it was 21.1%; in [3], -2.49%; in assay [4], -2.11%; with Trypanosoma cruzi it was 3.46%; in assay [5], 3.24%. The Percent Effect is 13.4% in assay [6]; 3.96% in the assay listed under Homo sapiens; 10.3% in [7]; 28.4% in assay [8]; -10.3% in [9].

On to `Cc1cc2c(=O)n3c(nc2s1)CCN(C(=O)c1scnc1C)CC3`, for which the Percent Effect in assay [1] was -1.99%; in [2], 9.46%; in assay [3] it was 9.3%; in assay [4], 2.42%; in the assay on Trypanosoma cruzi, -1.58%; in assay [5] it was -5.34%. Besides, the Percent Effect was 7.49% in assay [6]; -18% in the assay filed under Homo sapiens; -1.07% in assay [7]; 11.7% in [8]; -8.95% in assay [9].

As to `CC(C)(C)OC(=O)NC(C)(C)c1noc(CN2CCCCC2)n1`, the Percent Effect in assay [1] was -5.9%; in assay [2], 8%; in assay [3], -1.12%; in assay [4] it was -1.61%; in the assay on Trypanosoma cruzi it was -3.02%; in [5] it was 1.04%. Moreover, the Percent Effect in assay [6] was 9.07%; in the assay filed under Homo sapiens it was 13.4%; in [7] it was 2.73%; in assay [8], 8.64%; in [9], -7.41%.

As to `O=C(c1ccc[nH]1)N1C[C@H](OCc2cccnc2)[C@H]2COC[C@H]21`, the Percent Effect in assay [1] is -4.86%; in assay [2] it was 0%; in assay [3], 2.4%; in [4] it was -3.13%; in the assay on Trypanosoma cruzi it was 1.17%; in assay [5], -1.25%. Further, the Percent Effect in [6] was 12.3%; in the assay filed under Homo sapiens it was -27.9%; in assay [7] it was 8.91%; in assay [8] it was -3.66%; in [9], -5.43%.

On to `CCOc1ccnc(N2CCN(C(=O)c3cc(Cl)c[nH]3)CC2)n1`, for which the Percent Effect in assay [1] was -4.52%; in assay [2], 12.7%; in assay [3], 0.626%; in assay [4] it was 5.17%; in the assay with Trypanosoma cruzi, 1.98%; in assay [5], 0.38%. For the same compound, the Percent Effect was 2.54% in assay [6]; 0.798% in the assay filed under Homo sapiens; 9.36% in [7]; 21.5% in assay [8]; -5.03% in assay [9].
